Assay outcomes (PubChem)
Sampled rows, rich in hits. Any-hit rate of the full collection: about 1.1%.
Tb PFK block – inhibitors of T. brucei phosphofructokinase; O15648; T. brucei PFK, ADP-Glo luminescence; 330,000 tested, 0.17% active; Potency, µM (highest dose often 57.5 µM), for inactives: top-dose activity, negative = inhibition, most hits filed as inhibitors;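 also: 0% = uninhibited 1x PFK enzyme wells and -100% = no-enzyme wells; nearly all actives have a fitted effect of over 60% in size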
Target sequence (O15648 whole entry, looked up): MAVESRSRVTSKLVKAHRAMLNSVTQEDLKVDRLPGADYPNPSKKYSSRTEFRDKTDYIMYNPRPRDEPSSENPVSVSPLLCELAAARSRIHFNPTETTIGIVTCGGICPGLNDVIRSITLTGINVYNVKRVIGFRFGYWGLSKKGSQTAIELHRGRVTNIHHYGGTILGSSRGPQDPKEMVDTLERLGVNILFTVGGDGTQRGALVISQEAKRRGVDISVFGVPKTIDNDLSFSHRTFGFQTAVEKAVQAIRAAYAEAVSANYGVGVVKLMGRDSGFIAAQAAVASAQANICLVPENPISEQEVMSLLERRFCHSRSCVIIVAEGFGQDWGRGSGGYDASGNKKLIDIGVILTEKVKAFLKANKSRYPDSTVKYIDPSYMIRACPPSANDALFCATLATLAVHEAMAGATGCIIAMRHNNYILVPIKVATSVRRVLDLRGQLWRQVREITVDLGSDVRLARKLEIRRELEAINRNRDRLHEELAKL
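PFK 1.25 nM, F6P 0.5 mM, ATP 0.1 mM, 0.1 M TEA pH 8.0, 5 mM MgCl2, 0.01% Tween20, 0.1% BSA; 45 min RT. ADP-Glo readout. qHTS titration up to 57 uM; curves fitted, compounds curve-classed.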
Tb PGK inh – inhibitors of T. brucei phosphoglycerate kinase. P07378. Potency, µM (titrated, usually from 57.5 µM), inactives show top-dose activity change, negative = inhibition, actives largely listed as inhibitors. PGK/GAPDH coupled, Kinase-Glo luminescence, 60 min. 380,000 tested, 0.043% active; also: nearly all actives have a fitted effect of over 60% in size
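Luminescent ATP detection (Kinase-Glo Plus) follows a 60-minute room-temperature incubation, with wells lacking PGK as controls. Buffer: 100 mM TEA (pH 7.6), 5 mM MgCl2, 0.01% Tween-20. Coupling enzyme GAPDH (100 nM final) supplies unstable 1,3-BPG in-well.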
Pin1 inh – human Pin1 inhibition; 390,000 tested, 0.009% active; Potency, µM (highest dose often 115 µM), for the others: at the top dose activity, negative = inhibition, usual class: inhibitors; AID 504891; Pin1 FP peptide displacement, HiFluor488, 10 min; active = well fitted inhibition curve with a large enough effect in the polarisation, with a control signal flat, not every such curve was filed as active; inconclusive = small, poorly fitted or top-dose-only effect, or effect the other way, or a change in a side signal; inactive = no such curve, though single readings can be large or run the other way; the % refers to the polarisation
Target sequence (Q13526 whole entry, looked up): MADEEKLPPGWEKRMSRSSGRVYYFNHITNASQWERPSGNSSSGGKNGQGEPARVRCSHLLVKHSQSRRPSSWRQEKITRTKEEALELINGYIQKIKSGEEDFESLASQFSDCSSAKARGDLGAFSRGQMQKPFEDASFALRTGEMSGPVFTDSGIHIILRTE
VDR inhibitor – inhibitors of human vitamin D receptor. P11473. VDR-SRC2-3 peptide fluorescence polarization, 2 h. Potency, µM, for the others: max response, negative = inhibition, most hits filed as inhibitors. 400,000 tested, 0.93% active
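Fluorescence polarization assay measuring small-molecule disruption of VDR binding to the coregulator peptide SRC2-3. Compounds were pin-transferred (23 nl) into the reagent mix and incubated 2 h at room temperature before reading.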
GLS inhibitor – blocks human kidney-isoform glutaminase activity. O94925. GLS enzymatic activity, qHTS titration. Potency, µM (doses to about 45.5 µM), inactives show at the top dose activity change, negative = inhibition, actives largely listed as inhibitors. 410,000 tested, 0.21% active
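Enzyme dispensed in phosphate buffer (45 mM, pH 8.2, 0.02% Tween-20), compounds pinned in, then 1 mM L-glutamine solution and the glutamate oxidase–HRP–Amplex Red mix added; fluorescence read immediately and again after 30 min at room temperature.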
Starred values were filed as active, the others as inactive; ! = not confirmed by another sample. Unless noted, calls follow the shape of the dose curve; as a rule, active = well fitted curve in the direction sought with a large enough effect; inconclusive = small, poorly fitted or top-dose-only effect, or another doubt; inactive = no such curve, though single readings can be large; an effect the other way counts as inactive or inconclusive. Unless noted, % is scaled to controls: 0 for no effect and ±100 for the full control effect; potency is read from the fitted curve at half-maximal effect.

For COc1cc2c(cc1OC)C(COc1cc(C)cc(C)c1)N(C(=O)C(C)(C)C)CC2 (stereo unspecified) the results were Tb PGK inh 8.3%, Pin1 inh inconclusive, VDR inhibitor -0.2% and GLS inhibitor 5.9%.
`CCN1CCc2c(sc(NC(=S)NC(=O)c3ccccc3)c2C#N)C1` gave Tb PFK block -29.6%, Tb PGK inh -6.0%, Pin1 inh 12.9%, VDR inhibitor 79.4µM* and GLS inhibitor 42.8%.
`CCOC(=O)C(=Cc1ccc(Br)cc1)C(=O)OCC` gave Tb PFK block -1.4%, Tb PGK inh -3.2%, Pin1 inh -0.7%, VDR inhibitor 10µM* and GLS inhibitor 4.6%.
For CC1CCc2nn(CC(=O)Nc3ccccc3Cl)cc2C1 (stereo unspecified) the results were Tb PGK inh 1.5%, Pin1 inh 3.9%, VDR inhibitor -5.0% and GLS inhibitor -11.7%.
For CC(C)(C)N(Cc1ccccc1)C(=O)COC(=O)C1CC(=O)N(Cc2ccccc2)C1 (stereo unspecified) the results were Tb PGK inh -9.0%, Pin1 inh -5.0%, VDR inhibitor -1.6% and GLS inhibitor -1.3%.
`CC(=O)c1c(C)[nH]c(C(=O)Nc2ccc(Cl)c(S(=O)(=O)N(C)C)c2)c1C` gave Tb PFK block -2.4%, Tb PGK inh -9.7%, Pin1 inh -0.2%, VDR inhibitor 8.0% and GLS inhibitor -0.4%.
For COc1ccccc1-c1ccc(C(=O)O)o1 the results were Tb PFK block 8.3%, Tb PGK inh -1.3%, Pin1 inh -2.6%, VDR inhibitor inconclusive and GLS inhibitor 13.5%.
For Cc1ccc(NC(=O)c2cc(-n3cnnc3)ccc2Cl)cc1 the results were Tb PFK block -3.6%, Tb PGK inh -0.2%, Pin1 inh 2.5%, VDR inhibitor 6.6% and GLS inhibitor -0.6%.
For O=S(=O)(c1ccc(NC(=S)N2CCN(c3ccc(O)cc3)CC2)cc1)N1CCOCC1 the results were Tb PFK block -8.9%, Tb PGK inh inactive, Pin1 inh 1.0%, VDR inhibitor 0.2% and GLS inhibitor 7.08µM*.
Screening CCCCN(CC)CCNC(=O)CN1C(=O)COc2ccc(S(=O)(=O)N3CCOCC3)cc21 returned Tb PGK inh -4.5%, Pin1 inh -10.4%, VDR inhibitor 7.4% and GLS inhibitor 6.7%.
For Cc1cc(C)c2c(CC(=O)Nc3ccc(S(=O)(=O)Nc4ncccn4)cc3)coc2c1 the results were Tb PGK inh -6.9%, Pin1 inh -1.2%, VDR inhibitor 4.3% and GLS inhibitor -0.4%.
`COc1ccccc1N1CSC2=C(C#N)C(c3ccc(SC)cc3)CC(=O)N2C1` (stereo unspecified) gave Tb PFK block -14.2%, Tb PGK inh -8.3%, VDR inhibitor 22.4µM* and GLS inhibitor -24.0%.
CC(=O)C(Cl)C(=O)Nc1ccccc1 (stereo unspecified) was read as Tb PFK block -5.5%, Tb PGK inh inactive, Pin1 inh 2.8%, VDR inhibitor 14.1µM* and GLS inhibitor inconclusive.
`COc1ccc2ccccc2c1C1CC(=O)N2CN(C)CSC2=C1C#N` (stereo unspecified) gave Tb PFK block -27.3%, Tb PGK inh -4.2%, Pin1 inh inconclusive, VDR inhibitor 25.1µM* and GLS inhibitor 29.3%.
For CCOc1cc2c(cc1O)CCC1C2CCC2(C)C(O)CCC12 (stereo unspecified) the results were Tb PGK inh -2.6%, Pin1 inh 0.9%, VDR inhibitor 14.4% and GLS inhibitor 6.4%.
CCC(C)NC(=O)c1ccc2nc(Cc3ccccc3)oc2c1 (stereo unspecified) was read as Tb PGK inh 2.6%, Pin1 inh -5.1%, VDR inhibitor 9.6% and GLS inhibitor inconclusive.
`Cc1ccc(C2(c3ccccc3)NC(=O)N(CC(=O)NC3(C#N)CCCC3)C2=O)cc1C` (stereo unspecified) gave Tb PFK block -0.6%, Tb PGK inh -0.5%, Pin1 inh -3.7%, VDR inhibitor -11.9% and GLS inhibitor 0.2%.
`Cc1occc1C(=O)N/N=C/c1ccc(N(C)C)cc1` gave Tb PFK block inconclusive, Tb PGK inh 25.1µM*, Pin1 inh -7.1%, VDR inhibitor 1.9% and GLS inhibitor -4.6%.
Screening O=C1CCCC2=C1C(c1ccco1)Nc1ccc3ccccc3c12 (stereo unspecified) returned Tb PFK block inconclusive, Tb PGK inh inconclusive, VDR inhibitor 6.9% and GLS inhibitor 11.2µM*.
Screening O=C(/C=C/c1cccc(Cl)c1Cl)OCC(=O)N1CCOCC1 returned Tb PFK block -1.5%, Tb PGK inh -0.6%, Pin1 inh -7.8%, VDR inhibitor -9.7% and GLS inhibitor 1.0%.
Cc1ccc(Nc2nnns2)cc1 was read as Tb PFK block -7.9%, Tb PGK inh 3.9%, Pin1 inh 2.7%, VDR inhibitor 79.4µM* and GLS inhibitor -0.1%.
`CCOC(=O)N1CCN(C(=O)C2CCN(C(=O)c3ccccc3C)CC2)CC1` gave Tb PGK inh -12.9%, Pin1 inh -3.4%, VDR inhibitor 22.4µM* and GLS inhibitor inconclusive.
`Cc1occc1C(=O)N/N=C/C=C/c1ccc(N(C)C)cc1` gave Tb PFK block -3.6%, Tb PGK inh -4.2%, Pin1 inh inconclusive, VDR inhibitor -2.3% and GLS inhibitor 19.6%.
Screening Cc1c(C(=O)Oc2cc(N)n(S(C)(=O)=O)n2)cccc1[N+](=O)[O-] returned Tb PFK block -4.3%, Tb PGK inh 8.3%, Pin1 inh -9.6%, VDR inhibitor 79.4µM* and GLS inhibitor -9.1%.
For COC(=O)C1=C(C)N(c2cc(C)cc(C)c2)/C(=C/c2ccc(O)cc2)C1=O the results were Tb PFK block -3.7%, Tb PGK inh -7.9%, Pin1 inh 11.6%, VDR inhibitor 50.1µM* and GLS inhibitor 2.0%.
Screening COc1ccc(/C=C/C(=O)c2ccc(Cl)s2)cc1O returned Tb PFK block 2.1%, Tb PGK inh -13.5%, Pin1 inh 1.6%, VDR inhibitor 79.4µM* and GLS inhibitor 26.4%.
`O=c1cc(-c2ccccc2)[nH]c2cc(Cl)ccc12` gave Tb PFK block 7.5%, Tb PGK inh -2.2%, Pin1 inh 1.5%, VDR inhibitor 79.4µM*! and GLS inhibitor 1.9%.
For COc1cc(/C=C/C(=O)c2ccc(Cl)s2)cc(OC)c1O the results were Tb PFK block 4.4%, Tb PGK inh inactive, Pin1 inh 15.6%, VDR inhibitor 56.2µM* and GLS inhibitor -8.1%.
`Cc1ccc(C)c(NC(=O)CN2C(=O)CCc3cc(S(=O)(=O)N4CCCCC4)ccc32)c1` gave Tb PGK inh -4.3%, Pin1 inh -9.7%, VDR inhibitor 5.4% and GLS inhibitor -11.5%.
COc1ccc(OC)c(NC(=O)CN(C)S(=O)(=O)c2ccc3[nH]c4c(c3c2)CCCC4)c1 was read as Tb PGK inh 2.7%, Pin1 inh 22.0%, VDR inhibitor 10.5% and GLS inhibitor -3.9%.
`O=C(/C=C/c1ccc(Br)cc1)c1ccc(NC(=O)c2ccco2)cc1` gave Tb PFK block -8.9%, Tb PGK inh -2.2%, Pin1 inh 147.6%, VDR inhibitor 2.4% and GLS inhibitor -4.9%.
For COC1=C(Nc2ccc(O)cc2)C(=O)c2ccccc2C1=O the results were Tb PFK block -0.2%, Tb PGK inh -14.0%, Pin1 inh 0.5%, VDR inhibitor 25.1µM* and GLS inhibitor 7.94µM*.
